Several values for one entry are separate records, joined by “and”; a condition that tells them apart may be missing. Equal entries are not always repeated. Results filed as inconclusive are left out. Activity calls are given as the source filed them. Unless noted, calls come from the whole dose curve; as a rule, active = well fitted curve in either direction with a large enough effect (not every such curve was filed as active); inconclusive = small, poorly fitted or top-dose-only effect, or another doubt; inactive = flat fitted curve, though single readings scatter.
Experiments:
[1] = Stat Signaling Pathway (AID 446);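 note: ME-180 cervical cancer cells given 40 pM IL-6 alongside compound; SIE-controlled beta-lactamase reporter measured as 460/530 nm FRET emission ratio; % is set by controls: 0 for no effect and ±100 for the full control effect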
Summary of the method: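 ME-180 SIE-bla cells; overnight plating; cpd + IL-6 40 pM, 5 h, 37 C; LiveBLAzer 2.5 h RT; 460/530 nm emission ratio. Normalized to 300 pM IL-6 and 125 nM JAK inhibitor controls.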

[2] = biological target: Glucocorticoid receptor (Homo sapiens) (UniProt P04150); assay: GR-GFP Redistribution (AID 450;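 active = compounds whose dose series gives a full or clear partial fitted curve of increased nuclear translocation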; note: potency is the fitted concentration of half-maximal effect); conditions: U2OS GR-GFP nuclear translocation, laser cytometry, 2 h
[3] = biological target: Glucocorticoid receptor (Homo sapiens) (UniProt P04150); assay: GR-EFC Redistribution (AID 451; calls by dose curve; note: potency is the fitted concentration of half-maximal effect); conditions: CHO-K1 GR-EFC translocation, beta-gal luminescence, 2 h
Summary of the method: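 CHO-K1 cells stably expressing nuclear-localized β-gal enzyme acceptor and GR fused C-terminally to the enzyme donor fragment; ligand-driven nuclear translocation restores β-gal by complementation. Compounds titrated up to 46 uM final, 2 h at 37 °C; luminescence read.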

[4] = biological target: Mitogen-activated protein kinase 10 (Mus musculus) (UniProt Q61831); assay: JNK3 AlphaScreen Assay (AID 530);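 note: kinase came from lysate of stimulated human HepG2 cells; signal reports phosphorylation of biotinylated GST-cJun 1-79 at Ser73 with 10 µM ATP; % is set by controls: 0 for no effect and ±100 for the full control effect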
Summary of the method: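 JNK3 came from HepG2 lysates pre-activated with IL-1beta and TNF-alpha and phosphorylated biotinylated GST-cJun (1-79) at 10 uM ATP, pH 7.6, room temperature. Compounds were titrated. AlphaScreen signal used anti-phospho-cJun (Ser73) antibody.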

[5] = biological target: 3',5'-cyclic-AMP phosphodiesterase 4B (Homo sapiens) (UniProt Q07343); assay: qHTS Assay for Inhibitors of PDE-IV (AID 607; active = well fitted activation curve with a large enough effect in the main read-out, with a control signal flat, not every such curve was filed as active; note: % of control where 0% means no effect)
Summary of the method: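 ACTOne HEK293 cells carry a modified cAMP-gated CNG channel and express endogenous PDE4; plated 1000 cells/well, compounds up to 22.9 uM final. Membrane-potential dye fluorescence (ex 535/em 590) was read; parental cells received 10 uM forskolin + 100 uM RO 20-1724.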

[6] = Cell Viability - N2a (AID 540; active = well fitted curve in the direction sought with a large enough effect; an effect the other way counts as inactive or inconclusive;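 note: plate controls were DMSO alone for no effect and tamoxifen control for full effect; nearly all actives have a fitted effect of over 45% in size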)
Summary of the method: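 Mouse neuroblastoma N2a cells (1500/well) were preincubated 5 hr at 37 °C, then exposed to compounds for 40 hr at 37 °C in complete medium. Viability was read as intracellular ATP by CellTiter-Glo luminescence; AC50 from Hill fits.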

[7] = Cell Viability - NIH 3T3 (AID 541; active = well fitted curve in the direction sought with a large enough effect; an effect the other way counts as inactive or inconclusive;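 note: plate controls were DMSO alone for no effect and tamoxifen positive control for full effect; nearly all actives have a fitted effect of over 25% in size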); conditions: NIH 3T3 cell viability, qHTS; activity change, negative = cytotoxicity: at 92.2 µM (top of the series)
Summary of the method: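 NIH 3T3 mouse embryo fibroblasts (1000 cells/well) were plated in complete medium and treated with compound for 40 hr at 37 °C. Viability was read as intracellular ATP by CellTiter-Glo luminescence; AC50 values came from Hill-equation fits of concentration-response data.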

[8] = Cell Viability - HUV-EC-C (AID 542; active = well fitted curve in the direction sought with a large enough effect; an effect the other way counts as inactive or inconclusive; note: % is set by controls: 0 for no effect and ±100 for the full control effect; nearly all actives have a fitted effect of over 35% in size)
Summary of the method: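 HUV-EC-C normal human vascular endothelial cells, 1000 cells/well, pre-incubated 5 hr at 37 °C, then exposed to compounds for 40 hr at 37 °C in complete medium. Viability measured as intracellular ATP by CellTiter-Glo luminescence; AC50 from Hill fits.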

[9] = Cell Viability - SH-SY5Y (AID 544; active = well fitted curve in the direction sought with a large enough effect; an effect the other way counts as inactive or inconclusive;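 note: 0% = DMSO alone and -100% = 100 µM tamoxifen; nearly all actives have a fitted effect of over 55% in size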)
Summary of the method: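 Human neuroblastoma SH-SY5Y cells (1500/well) in complete medium were exposed to compounds for 40 hr at 37 °C; intracellular ATP was then quantified by CellTiter-Glo luminescence after 20 min at room temperature. AC50 came from Hill-equation concentration-response fits.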

[10] = Cell Viability - Renal Proximal Tubule (AID 545; active = well fitted curve in the direction sought with a large enough effect; an effect the other way counts as inactive or inconclusive;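 note: 0% = DMSO only and -100% = 100 µM tamoxifen; nearly all actives have a fitted effect of over 40% in size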); conditions: renal proximal tubule cells viability, primary cells of rat origin; activity change, negative = cytotoxicity: at 91.7 µM (top of the series)
Summary of the method: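 Rat renal proximal tubule primary cells, 1000/well, exposed to compounds for 40 hr at 37 °C in complete medium; cellular ATP read by CellTiter-Glo luminescence. AC50 from concentration-response fitted with standard Hill equation.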

[11] = Cell Viability - Mesenchymal (AID 546; active = well fitted curve in the direction sought with a large enough effect; an effect the other way counts as inactive or inconclusive;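 note: cells exposed to compound for 40 hours before reading; 0% = DMSO only and -100% = 100 µM tamoxifen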); conditions: mesenchymal cells viability, qHTS; activity change, negative = cytotoxicity: at 91.7 µM (top of the series)
Summary of the method: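 Normal human renal glomerulus-derived kidney mesenchymal cells, 1000 per well in complete medium, were treated with compounds for 40 hr at 37 °C. Viability was read as intracellular ATP by CellTiter-Glo luminescence; AC50 values came from Hill-equation fits of qHTS concentration-response data.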

[12] = Cellular Toxicity (caspase-3) HepG2 (AID 654; active = well fitted curve in the direction sought with a large enough effect; an effect the other way counts as inactive or inconclusive;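 note: cells exposed to compound for 16 hours before reading; 0% = DMSO alone and 100% = caspase signal from 100 µM tamoxifen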)
Summary of the method: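 HepG2 cells (1500/well) in complete medium were treated with compounds for 16 hr at 37 °C. Caspase-3/7 activity was then read as luminescence from peptide-aminoluciferin cleavage. AC50 came from Hill fits, normalized to DMSO and 100 uM tamoxifen.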

[13] = Cellular Toxicity (caspase-3) Jurkat (AID 655; active = well fitted curve in the direction sought with a large enough effect; an effect the other way counts as inactive or inconclusive;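 note: cells exposed to compound for 16 h at 37 °C before reading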)
Summary of the method: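 Jurkat cells (5000/well) in complete medium exposed 16 h at 37 C; caspase-3/7 activity read by Caspase-Glo luminescence after 20 min at room temperature. Normalized to DMSO and 100 uM tamoxifen; AC50 from Hill fits.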

[14] = Cellular Toxicity (caspase-3) HUV-EC-C (AID 656; active = well fitted curve in the direction sought with a large enough effect; an effect the other way counts as inactive or inconclusive;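 note: 0% = DMSO basal and 100% = 100 µM tamoxifen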)
Summary of the method: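 HUV-EC-C cells (1000/well) in complete medium, compound-treated 16 h at 37 °C; caspase-3/7 activity read by Caspase-Glo 3/7 luminescence. Normalized to DMSO (basal) and 100 uM tamoxifen (100%); AC50 from Hill-equation concentration-response fits.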

[15] = Cellular Toxicity (caspase-3) SHSY5Y (AID 657; active = well fitted curve in the direction sought with a large enough effect; an effect the other way counts as inactive or inconclusive)
Summary of the method: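 SH-SY5Y human neuroblastoma cells, 1500/well, exposed to compound for 16 hours at 37 °C in complete medium. Caspase-3/7 activity read by Caspase-Glo luminescence after 1 hr at room temperature, normalized to DMSO and 10 uM staurosporine; AC50 from Hill fit.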

[16] = Cellular Toxicity (caspase-3) BJ (AID 658; active = well fitted curve in the direction sought with a large enough effect; an effect the other way counts as inactive or inconclusive;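 note: 0% = DMSO basal and 100% = 10 µM staurosporine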)
Summary of the method: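 Luminescent aminoluciferin-substrate cleavage reports caspase 3/7 activity in normal human BJ fibroblasts after 16 hr compound exposure at 37 °C. Normalized to DMSO (basal) and 10 uM staurosporine (100%); AC50 from Hill fit of concentration-response.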

[17] = Cellular Toxicity (caspase-3) Mesangial (AID 660; active = well fitted curve in the direction sought with a large enough effect; an effect the other way counts as inactive or inconclusive;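 note: cells exposed to compound for 16 h before the caspase read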)
Summary of the method: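 Human renal glomerular mesangial cells (1000/well) were treated with compounds for 16 h at 37 °C in complete medium, then caspase 3/7 activity was read by Caspase-Glo luminescence. Data were normalized to DMSO and 100 uM tamoxifen; AC50 from Hill fits.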

[18] = Cellular Toxicity (caspase-3) H-4-II-E (AID 663; active = well fitted curve in the direction sought with a large enough effect; an effect the other way counts as inactive or inconclusive;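 note: cells exposed to compound for 16 hr before readout; 0% = DMSO basal and 100% = 100 µM tamoxifen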)
Summary of the method: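 Luminescence from caspase-cleaved aminoluciferin substrate, read 20 min after reagent addition, reports caspase 3/7 activation in rat H-4-II-E cells after 16 hr compound exposure. Normalized to DMSO (basal) and 100 uM tamoxifen (100%); AC50 from Hill fits.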

[19] = Cellular Toxicity (caspase-3) Hek293 (AID 664; active = well fitted curve in the direction sought with a large enough effect; an effect the other way counts as inactive or inconclusive;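 note: cells exposed to compound for 16 h at 37 °C before readout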)
Summary of the method: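 HEK293 cells were exposed to compounds in complete medium for 16 hr at 37 °C, then caspase-3/7 activity was read by Caspase-Glo 3/7 luminescence after 20 min at room temperature. Data normalized to DMSO and 100 uM tamoxifen; AC50 from Hill fits.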

[20] = Cell Viability - H-4-II-E (AID 543; active = well fitted curve in the direction sought with a large enough effect; an effect the other way counts as inactive or inconclusive; note: % is set by controls: 0 for no effect and ±100 for the full control effect; nearly all actives have a fitted effect of over 35% in size)
Summary of the method: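 Rat hepatoma H-4-II-E cells (1500/well) were plated, incubated 5 hr at 37 °C, then exposed to compounds for 40 hr at 37 °C. Cellular ATP was read by CellTiter-Glo luminescence; AC50 came from Hill-equation fits of concentration-response data.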

Sequence of 3',5'-cyclic-AMP phosphodiesterase 4B (Homo sapiens) (Q07343 whole entry, looked up): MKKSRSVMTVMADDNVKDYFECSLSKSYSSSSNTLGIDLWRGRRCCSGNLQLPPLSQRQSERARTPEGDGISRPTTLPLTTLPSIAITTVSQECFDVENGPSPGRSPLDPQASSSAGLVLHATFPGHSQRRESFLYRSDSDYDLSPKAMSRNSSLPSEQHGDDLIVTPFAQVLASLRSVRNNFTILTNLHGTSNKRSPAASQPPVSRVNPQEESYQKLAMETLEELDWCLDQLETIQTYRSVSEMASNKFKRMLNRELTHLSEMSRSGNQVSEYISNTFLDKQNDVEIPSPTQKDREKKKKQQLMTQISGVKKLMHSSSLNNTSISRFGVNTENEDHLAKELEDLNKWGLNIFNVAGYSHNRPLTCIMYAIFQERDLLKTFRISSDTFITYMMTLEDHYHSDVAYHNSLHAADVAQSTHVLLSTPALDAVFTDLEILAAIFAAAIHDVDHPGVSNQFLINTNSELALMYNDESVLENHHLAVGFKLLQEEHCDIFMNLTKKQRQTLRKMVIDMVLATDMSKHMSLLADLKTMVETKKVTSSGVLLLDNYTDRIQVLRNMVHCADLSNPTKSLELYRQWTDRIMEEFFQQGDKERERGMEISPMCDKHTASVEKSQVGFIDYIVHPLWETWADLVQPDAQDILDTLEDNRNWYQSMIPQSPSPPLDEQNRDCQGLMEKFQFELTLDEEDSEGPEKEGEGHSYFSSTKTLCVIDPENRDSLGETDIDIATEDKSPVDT
Sequence of Glucocorticoid receptor (Homo sapiens) (P04150 whole entry, looked up, the tested form may be a part): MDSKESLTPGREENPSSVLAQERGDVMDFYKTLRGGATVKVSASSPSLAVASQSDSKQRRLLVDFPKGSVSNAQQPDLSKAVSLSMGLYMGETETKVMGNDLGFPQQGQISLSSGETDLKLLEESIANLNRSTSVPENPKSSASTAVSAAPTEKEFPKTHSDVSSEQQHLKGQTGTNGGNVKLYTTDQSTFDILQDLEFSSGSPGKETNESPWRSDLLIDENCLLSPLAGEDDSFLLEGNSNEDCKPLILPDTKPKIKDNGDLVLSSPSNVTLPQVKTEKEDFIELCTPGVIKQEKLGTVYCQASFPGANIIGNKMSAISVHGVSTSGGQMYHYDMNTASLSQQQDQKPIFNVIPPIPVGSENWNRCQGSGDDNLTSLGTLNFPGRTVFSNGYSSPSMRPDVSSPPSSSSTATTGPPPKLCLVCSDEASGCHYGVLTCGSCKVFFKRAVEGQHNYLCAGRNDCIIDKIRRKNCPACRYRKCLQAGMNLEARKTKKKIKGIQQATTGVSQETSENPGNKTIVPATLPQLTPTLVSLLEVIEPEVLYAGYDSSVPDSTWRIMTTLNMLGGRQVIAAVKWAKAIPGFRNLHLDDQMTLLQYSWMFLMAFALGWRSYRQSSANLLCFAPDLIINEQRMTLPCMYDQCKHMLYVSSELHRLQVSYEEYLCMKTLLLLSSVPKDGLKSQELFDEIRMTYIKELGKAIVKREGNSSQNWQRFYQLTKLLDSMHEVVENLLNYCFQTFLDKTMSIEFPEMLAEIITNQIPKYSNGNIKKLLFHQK

C[N+](C)(C)CCOC(=O)CCC(=O)OCC[N+](C)(C)C
inactive: outcome [1] | Potency [2] > 46 µM | Potency [3] > 46 µM | Potency [4] | Potency [5]

NC(N)=NC(=O)Cc1c(Cl)cccc1Cl
inactive: outcome [1] | Potency [2] > 46 µM and > 20.6 µM | Potency [3] > 46 µM and > 20.6 µM | Potency [4] | Potency [5]

CCCC(C(=O)OCCN(CC)CC)(c1ccccc1)c1ccccc1
inactive: outcome [1] | Potency [2] > 46 µM and > 20.6 µM | Potency [3] > 46 µM and > 20.6 µM | Potency [4] | Potency [5]

COc1cc(C(=O)OCCCN2CCCN(CCCOC(=O)c3cc(OC)c(OC)c(OC)c3)CC2)cc(OC)c1OC
inactive: outcome [1] | Potency [2] > 46 µM and > 20.6 µM | Potency [3] > 46 µM and > 20.6 µM | Potency [4] | Potency [5]

Cc1ccc(S(=O)(=O)NC(=O)NN2CCCCCC2)cc1
inactive: outcome [1] | Potency [2] > 46 µM and > 20.6 µM | Potency [3] > 46 µM and > 20.6 µM | Potency [4] | Potency [5]

NCCCNCCSP(=O)(O)O
inactive: outcome [1] | Potency [2] > 46 µM | Potency [3] > 46 µM | Potency [4] | Potency [5]

CCN(CC)CCOCCOC(=O)C1(c2ccccc2)CCCC1
inactive: outcome [1] | Potency [2] > 46 µM and > 20.6 µM | Potency [3] > 46 µM and > 20.6 µM | Potency [4] | Potency [5]

O=C(O)CN(CCOCCOCCN(CC(=O)O)CC(=O)O)CC(=O)O
inactive: outcome [1] | Potency [2] > 46 µM | Potency [3] > 46 µM | Potency [4] | Potency [5]

CN(C)C(=O)Oc1cccc([N+](C)(C)C)c1
inactive: outcome [1] | Potency [2] > 46 µM and > 20.6 µM | Potency [3] > 46 µM and > 20.6 µM | Potency [4] | Potency [5]

CCCOc1ccccc1-c1nc2n[nH]nc2c(=O)[nH]1
inactive: outcome [1] | Potency [2] > 46 µM and > 20.6 µM | Potency [3] > 46 µM and > 20.6 µM | Potency [4] | Potency [5]

CC(C)NNC(=O)c1ccncc1
inactive: outcome [1] | Potency [2] > 46 µM and > 20.6 µM | Potency [3] > 46 µM and > 20.6 µM | Potency [4] | Potency [5]

CN1CCN(C2=Nc3ccccc3Oc3ccc(Cl)cc32)CC1
inactive: outcome [1] | Potency [2] > 46 µM and > 20.6 µM | Potency [3] > 46 µM and > 20.6 µM | Potency [4] | Potency [5]

CN/C(=C\[N+](=O)[O-])NCCSCc1ccc(CN(C)C)o1
inactive: outcome [1] | Potency [2] > 46 µM and > 20.6 µM | Potency [3] > 46 µM and > 20.6 µM | Potency [4] | Potency [5]

CCCCNc1ccc(C(=O)OCCN(C)C)cc1
inactive: outcome [1] | Potency [2] > 46 µM and > 20.6 µM | Potency [3] > 46 µM and > 20.6 µM | Potency [4] | Potency [5]

FC(F)(F)c1ccccc1-n1ccnc1
inactive: outcome [1] | Potency [2] > 46 µM | Potency [3] > 46 µM | Potency [4] | Potency [5]

CNCCCN1c2ccccc2CCc2ccccc21
inactive: outcome [1] | Potency [4] | Potency [5]

CCCCCCCC/C=C\CCCCCCCC(=O)NCc1ccc(O)c(OC)c1
inactive: Potency [3] > 46 µM | Potency [5]

CCN1CCc2nc(N)oc2CC1
inactive: outcome [1] | Potency [2] > 46 µM | Potency [3] > 46 µM | Potency [5]

C[C@H](CS)C(=O)N1CCC[C@H]1C(=O)O
inactive: outcome [1] | Potency [4]

COc1cc(Cc2cnc(N)nc2N)cc(OC)c1OC
inactive: outcome [1] | Potency [4] | outcome [6] | activity change, negative = cytotoxicity [7] -10.3% | Potency [8] | Potency [9] | activity change, negative = cytotoxicity [10] -5.57% | Potency [11] | Potency [5] | outcome [12] | Potency [13] | outcome [14] | outcome [15] | outcome [16] | outcome [17] | outcome [18] | outcome [19]

NC(=O)N1c2ccccc2C=Cc2ccccc21
inactive: outcome [1] | Potency [4] | outcome [6] | activity change, negative = cytotoxicity [7] -9.01% | Potency [8] | Potency [20] | Potency [9] | activity change, negative = cytotoxicity [10] 2.97% | Potency [11] | Potency [5] | outcome [12] | Potency [13] | outcome [14] | outcome [15] | outcome [16] | outcome [17] | outcome [18] | outcome [19]
